The list is not random: actives were taken first. Their share in the collection is about 2.3%.
Abeta rescue = qHTS for compounds that reverse cellular toxicity of Amyloid beta (A-beta) peptide in yeast: Primary Screen | Potency, µM (titrated, usually from 46.1 µM), hits mostly activators | actives 0.063% (n = 410,000) | yeast expressing A-beta42, growth rescue, OD600, 48 h; response scale: 0% DMSO, 100% iron-clioquinol control; also: potency is read from the fitted curve at half-maximal effect; nearly all actives have a fitted effect of over 55% in size
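Growth rescue measured by 600 nm absorbance after 48 h yeast culture at 30 C with compound. Values normalized between DMSO and an equimolar ferric chloride plus clioquinol control.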
aSyn yeast inh = qHTS of alpha-syn Inhibitors | Yeast expressing alpha-synuclein, growth rescue, BacTiter-Glo, 24 h | Potency, µM (highest dose often 46.1 µM), for the others: top-dose growth rescue (activation), actives largely listed as activators | actives 0.14% (n = 370,000) | AID 652106, 2013; also: potency is read from the fitted curve at half-maximal effect; % of control where 0% means no effect; nearly all actives have a fitted effect of over 65% in size
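Readout is rescue of growth in alpha-synuclein-expressing yeast, so inhibitors of toxicity appear as activators. Growth after 24 hr at 30 deg C in galactose medium is quantified by luminescence.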
TDP43 rescue = qHTS of TDP-43 Inhibitors. TDP-43 expressing yeast growth rescue, BacTiter-Glo, 24 h. Potency, µM (series often up to 46.1 µM), for inactives: at the highest dose growth rescue (activation), most hits filed as activators. actives 1.8% (n = 410,000). AID 652104, 2013; also: potency is read from the fitted curve at half-maximal effect; % of control where 0% means no effect; nearly all actives have a fitted effect of over 50% in size
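Cell-based yeast growth screen: TDP-43 expression induced in galactose, inoculum OD600=0.02 after raffinose pregrowth to mid-log. Read-out BacTiter-Glo luminescence at 24 hr, 30 deg C; inhibition of toxicity seen as signal increase.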
CCT chaperon mod = High-Throughput Screening for Modulators of Cytosolic Chaperonin Activity; purified chaperonin ATPase assay, HTRF ADP detection, 30 min; activity change, % (concentration not given with the values), hits read low; actives 0.3% (n = 360,000); in the data active = activity change below about -30%; also: % is scaled to controls: 0 for no effect and ±100 for the full control effect
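First, chaperonin was dispensed at 40 nM or 20 nM final depending on batch activity. Next, compounds were pinned at 76 uM and ATP added at 10 uM. After 30 min at 37 °C, ADP detection reagents ran 30 min at ambient temperature.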
FUS suppressor = qHTS for Suppressors of FUS Proteinopathy: Primary screen using FUS-linked yeast assay. S. cerevisiae FUS-expressing, growth rescue, OD600, 24 h. Potency, µM (doses to about 76.6 µM), most hits filed as activators. actives 0.24% (n = 390,000). AID 1347120, 2019;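 also: potency is read from the fitted curve at half-maximal effect; plate controls were DMSO vehicle for no effect and reference control for full effect; nearly all actives have a fitted effect of over 55% in size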
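Galactose (2%) drives FUS expression in yeast precultured in raffinose; seeding density OD 0.005. Test compounds incubated 24hr at 30C and 99% humidity before absorbance at 600 nm was measured.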
Mm-Cpn inhibitor = Inhibitors of TCP-1 ring complex (TRiC) of Methanococcus maripaludis (MmCpn): qHTS. Potency, µM (titrated, usually from 76.9 µM), for inactives: top-dose activity, negative = inhibition, hits mostly inhibitors. Chaperonin Mm-Cpn (Methanococcus maripaludis). purified Mm-Cpn ATPase, ADP Transcreener TR-FRET. actives 0.031% (n = 330,000); also: potency is read from the fitted curve at half-maximal effect; % is scaled to controls: 0 for no effect and ±100 for the full control effect; nearly all actives have a fitted effect of over 80% in size
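Purified archaeal chaperonin (25 nM final) was preincubated with compound for 10 min at 37°C, then ATP (10 uM final) was added for 30 min at 37°C in Tris pH 7.4/KCl/MgCl2/DTT buffer. ADP was quantified by HTRF Transcreener TR-FRET.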
Active calls of the source: *; i = inactive; ? = inconclusive; . = no result given. Unless noted, calls follow the shape of the dose curve; as a rule, active = well fitted curve in the direction sought with a large enough effect; inconclusive = small, poorly fitted or top-dose-only effect, or another doubt; inactive = no such curve, though single readings can be large; an effect the other way counts as inactive or inconclusive.

SMILES	Abeta rescue	aSyn yeast inh	TDP43 rescue	CCT chaperon mod	FUS suppressor	Mm-Cpn inhibitor
Cc1ccccc1N1CCN(S(=O)(=O)c2ccc3c(c2)n(C)c(=O)c(=O)n3C)CC1	.	.	.	.	i	.
C/C(=N\Nc1nc(C)c(C)s1)c1ccc([N+](=O)[O-])cc1	i	-7%	13µM*	-2	i	2%
C/C(=N/NC(=O)c1ccc(C(C)(C)C)cc1)c1ccccn1	i	?	14µM*	-1	i	.
COc1ccc(/C(N)=N/O)cc1O	i	-13%	-3%	-30*	i	0%
CC(C)(C)C(=O)N1CCC[C@]2(CC[C@H](CCC#N)O2)C1	.	.	.	.	i	.
N#Cc1nc(-c2cccs2)oc1NCCc1ccccc1	i	17%	-20%	0	i	-8%
COc1ccc(CN2CCC(CNC(=O)Nc3ccc(C)c(F)c3)CC2)cc1	.	.	.	.	i	.
O=S(=O)(NCc1ccccc1)c1ccc(-c2cnc(C3CC3)o2)cc1	i	4%	5%	0	i	3%
Cc1ccc(NS(=O)(=O)c2ccc3[nH]c4c(c3c2)CCCCCC4)cc1Cl	i	-22%	-7%	.	22µM*	.
O=C(c1ccccc1)c1ccc2cc(O)ccc2c1	i	-31%	11µM*	0	i	0%
O=C(COc1ccc2ccccc2c1)Nc1ccc(O)c(-c2nc3ccccc3o2)c1	.	-1%	.	.	.	.
CCOc1cc(C(=O)Nc2cc3c(cc2N2CCCC2)n(C)c(=O)c(=O)n3C)cc(OCC)c1OCC	i	.	3%	.	i	.
C/C(=N\O)c1ccc(Cl)cc1Cl	i	0%	0%	0	i	7%
CCCCN(C)C(=O)c1oc(=O)c2ccccc2c1-c1ccc(C)cc1	.	.	.	.	i	.
CC1CCN(c2c3c(nc4ncnn24)CCCC3)CC1	.	.	.	.	i	.
O=C(CCc1ccccc1)NCCCN1CCOCC1	i	0%	4%	-31*	i	1%
S=C(NCCN1CCOCC1)N1CCN(c2cccc(Cl)c2)CC1	i	-1%	-18%	2	i	-2%
O=C(Cn1nc(-c2ccccc2)ccc1=O)NCc1ccc(F)cc1Cl	i	.	26%	.	i	.
CCn1nc(-c2ccc(C)cc2)nc2c(=O)n(C)c(=O)nc1-2	.	-83%	.	.	.	.
O=C(NC1CCCC1)C1(C(=O)C2CC2)CC(c2ccccc2C(F)(F)F)=NO1 (stereo not given)	.	.	.	.	i	.
COc1ccc2cc3cc(C(=O)N4CCCCCC4)oc3nc2c1	i	3%	18%	-1	i	0%
CC(C)(C)c1cc(NS(=O)(=O)c2ccc(Br)s2)no1	i	-15%	22µM*	-1	i	1%
Cc1ccc(NC(=O)N2CCCC(c3nc(-c4ccc(F)cc4)no3)C2)cc1 (stereo not given)	i	6%	35µM*	-1	i	-1%
O=C(Cn1ncc(Cl)c(Cl)c1=O)c1ccc2c(c1)OCCO2	i	?	22µM*	-2	.	?
COc1ccc(C(C)=O)cc1COC(=O)c1c(C)noc1C	i	10%	16µM*	0	i	-5%
SMILES	Abeta rescue	aSyn yeast inh	TDP43 rescue	CCT chaperon mod	FUS suppressor	Mm-Cpn inhibitor
C[C@@H]1CCN(C2CC2)S(=O)(=O)c2c(cccc2N2CC[C@H](N(C)C)C2)O1	.	.	.	.	i	.
COC(=O)N1C(=O)[C@](c2ccccc2)(C(C)C)N1C(=O)OC	i	7%	10µM*	0	i	1%
COc1ccc(CNC(=O)C2(CC3CC(c4ccccc4)=NO3)CCN(C(=O)Cc3ccc(F)cc3)CC2)cc1 (stereo not given)	i	5%	8%	-1	i	.
CSc1ccc(S(=O)(=O)Nc2ccc(F)cc2)cc1	i	16%	13µM*	-1	i	0%
Cc1ccc2nc(N3CCN(c4ccccc4F)CC3)c(C=O)c(=O)n2c1	i	1%	16µM*	-1	i	1%
CCC(C)N(C(=O)CSc1nnc(-c2cccnc2)n1C1CCCCC1)C(C)CC (stereo not given)	.	.	.	.	i	.
COc1ccc(/C=C/c2ccncc2)cc1	i	-1%	11%	-52*	i	0%
CC1=CCC2C(=O)N(c3cccc(C(=O)NCc4ccccc4)c3)C(=O)C2C1 (stereo not given)	i	5%	1%	-1	i	3%
Cc1nnc(N2C(=O)C(O)=C(C(=O)c3ccco3)C2c2ccc(C(C)C)cc2)s1 (stereo not given)	i	-1%	9%	-2	7.1µM*	-14%
Cc1cccc(NC(c2cccc(Cl)c2)c2ccc3cccnc3c2O)n1 (stereo not given)	i	.	-47%	.	i	.
S=C1N(c2ccccc2)C(c2ccc(Cl)cc2)N2CCCN12 (stereo not given)	i	3%	?	-2	i	-1%
CC(=O)Nc1ccc(-c2csc(Nc3ccc(Cl)cn3)n2)cc1	i	-17%	9%	-7	i	-13%
C=CCSc1nnc(-c2cc3c(-c4ccccc4)nn(C)c3s2)n1C	i	6%	20µM*	-2	i	0%
COc1cccc(C(C)(O)c2nc(/C=C/c3ccccc3)cs2)c1 (stereo not given)	i	?	25µM*	-2	i	.
CNc1nc2sc3c(c2c(=O)n1C)CC(C)(C)SC3	i	4%	13µM*	0	i	0%
Cc1cc(C)c(NC(=O)c2sc3nc(C)cc(C)c3c2NC(=O)c2ccccc2)c(C)c1	i	.	-4%	.	i	.
CCN1CCN(c2cc(C)c3cc(NC(=O)/C=C/c4cccc(Cl)c4)ccc3n2)CC1	i	.	7%	.	i	.
O=[N+]([O-])c1ccccc1S(=O)(=O)N1CCN(c2nc(-c3ccccc3)nc3ccccc23)CC1	.	1%	.	.	.	.
COc1ccc(C2=CC(=O)C[C@H](c3ccc(Cl)cc3)C2)cc1	i	2%	?	-2	i	-3%
CC(=O)N(C(C)=O)N1C(=O)C2C3c4ccccc4C(c4ccccc43)C2C1=O (stereo not given)	i	-21%	22µM*	1	i	1%
COC(=O)c1ccccc1NC(=O)CSc1nnc(Cc2ccc(Cl)cc2)o1	i	6%	25µM*	0	i	-3%
COc1ccc(C2CC(c3ccc(C(F)(F)F)cc3)=NN2c2ccc(S(N)(=O)=O)cc2)cc1 (stereo not given)	i	?	13µM*	-1	?	-8%
CC(C)Oc1cccc(C(=O)Nc2ccc3oc(-c4ccccc4)nc3c2)c1	i	.	-27%	.	i	.
COc1ccc(-n2nc(C(=O)Nc3ccc(C(C)=O)cc3)nc2-c2ccccc2)cc1	i	.	22µM*	.	i	.
CCCCn1c(N)c(N(CCOC)C(=O)c2oc3ccc(Br)cc3c2C)c(=O)[nH]c1=O	i	-3%	2%	-3	16µM*	.

Bioassay records deposited in PubChem BioAssay by National Center for Advancing Translational Sciences (NCATS).
